# A selection: hits, their analogues and other compounds. The true share with any hit is near 0.24%.
# NPYLR7 ag – mosquito NPYLR7 agonism | HEK293T NPYLR7/Galpha15, GCaMP6s calcium fluorescence | activation, % at 10 µM | 270,000 compounds, 0.15% hits | AID 1259423; in the data active means activation above about 40%;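 further: 0% = vehicle and 100% = reference agonist at the receptor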
# mcGAS lum – inhibitors of mouse cGAS | Q8C6L5 | recombinant cGAS, Kinase-Glo ATP depletion luminescence | inhibition, % at 12.5 µM | 160,000 compounds, 0.15% hits;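 further: 0% = negative control wells and 100% = reference inhibitor with no enzyme activity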
# hcGAS inh – inhibitors of human cGAS. 290,000 compounds, 0.081% hits. AID 1259398. Q8N884. recombinant h-cGAS, ATP depletion, Kinase-Glo luminescence. inhibition, % at 12.5 µM;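 further: 0% = vehicle reaction and 100% = reaction without DNA for no activity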
# Target sequence (Q8N884 whole entry, looked up): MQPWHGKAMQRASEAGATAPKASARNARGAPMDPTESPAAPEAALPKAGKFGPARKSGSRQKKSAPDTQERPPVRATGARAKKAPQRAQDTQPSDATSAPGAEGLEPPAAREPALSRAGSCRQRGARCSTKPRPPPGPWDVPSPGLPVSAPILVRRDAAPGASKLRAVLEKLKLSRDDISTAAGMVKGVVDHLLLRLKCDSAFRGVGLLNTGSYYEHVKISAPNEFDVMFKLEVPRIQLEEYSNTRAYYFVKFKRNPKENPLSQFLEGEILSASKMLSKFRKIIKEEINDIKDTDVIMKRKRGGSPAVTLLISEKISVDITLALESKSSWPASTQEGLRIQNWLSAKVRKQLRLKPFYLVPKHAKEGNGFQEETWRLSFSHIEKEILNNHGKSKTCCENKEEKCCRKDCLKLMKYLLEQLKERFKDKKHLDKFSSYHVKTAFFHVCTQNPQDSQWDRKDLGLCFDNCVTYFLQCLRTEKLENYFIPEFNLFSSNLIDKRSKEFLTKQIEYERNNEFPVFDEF
# Active calls of the source: *; . = not tested or not shown; ! = not active in a repeat. Unless noted, no stated cut-off is given here; in the data, active means inhibition above about 40%; inactive means the rest.
SMILES,NPYLR7 ag,mcGAS lum,hcGAS inh
COc1ccc(Br)c(Cn2c(C)c(C(=O)NC3CCCC3)sc2=O)c1,-10,.,6
COC(=O)n1c(=S)oc2cc(Cl)ccc21,10,40*,6
CCc1ccc(Cl)c(CC)c1NC(=O)c1ccc(=O)n(C)n1,10,.,-12
COCCn1c(C)cn2c3c(=O)n(Cc4ccc(Cl)cc4)c(=O)n(C)c3nc12,52*,-8,-7
CCc1nnsc1C(=O)N(C)CC(=O)Nc1ccccc1,-1,-4,-2
CCN1CCc2c(sc(NC(=O)COc3ccccc3)c2-c2nc3ccccc3s2)C1,53*,-1,2
O=c1cc(Cc2ccccc2)nc2c(-c3ccccc3)c(C(F)(F)F)[nH]n12,-11,.,68*
CSc1ccc(C2CC(c3ccc(Cl)cc3)=Nc3ncnn32)cc1 (configuration not stated),92*,.,-11
O=C(NC(C(=O)N1CCCC1)C1CCN(C(=O)c2ccco2)CC1)C1CC1 (configuration not stated),29,-4,-7
COCC(=O)NCCOc1ccc2nnc(-c3ccccc3)n2n1,-9,-9,-7
Brc1c(Br)c(Br)c2[nH]cnc2c1Br,4,16,19
c1cnc(-c2cc(NC3CCNCC3)nc3[nH]ccc23)nc1,30,-3,46*
Cc1oc(-c2ccccc2NS(=O)(=O)c2cccc(F)c2)nc1CNC(=O)CC(C)C,5,.,-5
COc1ccc(/C=C2\Oc3c(ccc4c3CN(C3CC3)CO4)C2=O)cc1,3,-8,-4
O=C(CSc1nnc2ccccn12)Nc1ccc([N+](=O)[O-])cc1Cl,-4,.,-5
Cc1ccc(Cl)cc1NC(=O)Cn1c2ccccc2c(=O)c2ccccc21,-1,.,1
CC(=O)Nc1ccc(NC(=O)CSc2nc3c(-c4ccccc4)c(C)nn3c(=O)[nH]2)cc1,8,-4,29
COc1ccc(C(=O)N=c2sccn2Cc2cccc(C(=O)NC3CC3)c2)cc1OC,3,.,-16
CCc1nc2ccc(C(=O)NC(C)(C)C)cn2c1N(C)C(=O)c1cccc(OC)c1,23,-3,-6
COc1ccc(S(=O)(=O)NC(C)c2ccncc2)cc1F (configuration not stated),2,.,-15
CCOC(=O)C1(CCc2ccccc2)CCN(C(=O)NC2CCCCC2)CC1,8,-10,-6
COc1ccc2oc(=O)c(-c3nnc(Nc4ccc(F)cc4F)s3)cc2c1,-8,-7,-2
Cc1cc(C=C2SC(N)=NC2=O)c(C)n1C1CC1,4,.,-10
CC1=CC(C)C(C(=O)O)C(C(=O)O)C1 (configuration not stated),43*,-6,-1
CCN=c1cc2oc3cc(NCC)c(C)cc3c(-c3ccccc3C(=O)OCC)c-2cc1C,159*,-20,-29
SMILES,NPYLR7 ag,mcGAS lum,hcGAS inh
CSc1nccc(NCC2CNCCO2)n1 (configuration not stated),10,.,-7
O=C1/C(=C/c2cccc(Br)c2)Oc2c1ccc(O)c2CN1CCN(CCO)CC1,52*,10,6
Cn1cnc(-c2ccc(F)cc2)cc1=O,-3,-7,-6
CC(=O)N1CCc2c(sc(NC(=O)c3ccccc3)c2-c2nc3ccccc3s2)C1,3,.,-2
CN(C)C(=O)CSc1nnc2c(=O)n(Cc3ccc(F)cc3)ccn12,0,.,-5
CCOC(=O)C1=C(O)/C(=C\c2ccc(N(C)C)cc2)SC1=Nc1ccc(OC)cc1OC,79*,0,2
COc1ccc(Oc2ccc([N+](=O)[O-])cc2C(=O)N2CCCC2c2ccncc2)cc1 (configuration not stated),-3,-6,-4
NC(=S)NN=C(C(=O)c1ccccn1)c1ccccn1,-3,.,-7
COCCOc1ccc(NC(=O)N(C)C(C)C2(C)CC2)cn1 (configuration not stated),134*,-15,-7
Nc1nc(-c2cc(I)c(O)c(I)c2)cs1,-2,102*,66*
CCOC(=O)N1CCN(c2ccc(/C=C(\C#N)c3nc4ccccc4s3)o2)CC1,5,.,-7
COc1cccc2c1C(=O)c1c(O)c3c(c(O)c1C2=O)C[C@@](O)(C(C)=O)C[C@@H]3O[C@H]1C[C@H](N)[C@H](O)[C@H](C)O1,-2,.,60*!
Cc1nn2c(=O)[nH]c(SCC(N)=O)nc2c1-c1ccccc1,16,0,55*
O=C(Nc1nnc(C2CC2)s1)c1cccnc1N1CCCCC1,-2,-4,-2
COc1ccc(C(=O)N2CCN(C(C(=O)Nc3cc(OC)cc(OC)c3)C3CCCC3)CC2)cc1 (configuration not stated),-1,-6,-8
Nc1ccc(O)c(C(=O)O)c1,-7,.,-4
CCOC(=O)N1CCC(NC(=O)c2sc3nc4c(c(C(F)(F)F)c3c2N)CC(C)CC4)CC1 (configuration not stated),62*,-4,-6
COC(=O)C1=C(C)NC(=O)NC1c1ccccc1[N+](=O)[O-] (configuration not stated),-1,-2,-1
O=[N+]([O-])c1ccc(OC2=NS(=O)(=O)c3cc([N+](=O)[O-])ccc32)cc1,9,-5,-8
C=C(C)Cn1c(C(=O)N2CCN(C(=O)CCC(=O)OCC)C(C)C2)cc2ccoc21 (configuration not stated),57*,-7,-10
COc1cccc(-c2nn(-c3ccccc3)cc2CN(C)Cc2cc(C)[nH]n2)c1,3,.,-8
O=C1C(Cl)=C(N2CCOCC2)C(=O)N1c1ccccc1F,8,.,-5
COc1cc(-c2nc3n(n2)C(c2ccc(O)cc2)C(C(N)=O)=C(C)N3)cc(OC)c1OC (configuration not stated),51*,.,-1
CC(C)NC(=O)C(C#N)=Cc1ccc(O)cc1,4,2,7
O=[N+]([O-])c1cc(S(=O)(=O)Nc2cc(Cl)ccc2F)ccc1F,40*,.,-2
SMILES,NPYLR7 ag,mcGAS lum,hcGAS inh
Cc1ccc(-c2cnc(CCC(=O)N3CCCCCC3C3CCCCC3=O)o2)cc1 (configuration not stated),2,.,-4
O=c1cc(-c2ccccc2)oc2cc(O)c(O)cc12,-4,29,34
O=C(c1ccc([N+](=O)[O-])cc1)N1CCCc2ccccc21,4,.,-6
COc1ccc(Oc2nc3c(C)cccn3c(=O)c2/C=C(\C#N)c2nc3ccccc3s2)cc1,21,-5,-10
CSCCC1NC(=O)N(CN2CCc3sccc3C2c2cccs2)C1=O (configuration not stated),-3,-5,-4
CCC(C)N(CC(=O)N(Cc1cccn1Cc1ccccc1Cl)C1CCCCC1)S(=O)(=O)c1ccc(Cl)c([N+](=O)[O-])c1 (configuration not stated),-6,1,-1
C#CCOCC(O)CN(Cc1ccc2c(c1)OCO2)Cc1cc(C)ccc1C (configuration not stated),23,-4,0
COc1ccc(CCN2COc3ccc4c(c3C2)O/C(=C\c2ccncc2)C4=O)cc1,39,12,0
CCCNC(=O)N1CCN(c2cc(Cl)nc(SCC(=O)NC3CC3)n2)CC1C (configuration not stated),15,-6,-12
CCn1c(SCC(=O)N2C(C)CCCC2C)nnc1-c1ccncc1 (configuration not stated),-11,.,1
N#CC(=Cc1ccccc1I)c1ccccn1,-1,-4,-4
COc1ccc(S(=O)(=O)NCC2CCCN(C(=O)CSc3ccccc3)C2)cc1 (configuration not stated),50*!,1,-7
